The values that follow come from PubChem BioAssay (NCATS).

Experiment [1] concerns the target Lysosomal acid glucosylceramidase (Homo sapiens) (UniProt P04062). The experiment can be described thus: Glucocerebrosidase-p2 (AID 348; in the data active = potency below about 10 µM; note: potency is the fitted concentration of half-maximal effect). The following applies: purified GBA, blue fluorogenic substrate, 40 min. The method in brief: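 Normal human glucocerebrosidase (0.2 nM) with blue fluorogenic substrate (80 uM final) in citrate/phosphate pH 5.9 with 10mM sodium taurocholate, 0.01% tween-20; 40 min RT, NaOH/glycine stop; fluorescence Ex 365/Em 440; AC50 from a titration from 0.6 nM upwards.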

Experiment [2] can be described thus: AP1 Signaling Pathway (AID 357; active = well fitted curve in either direction with a large enough effect, not every such curve was filed as active; note: % is set by controls: 0 for no effect and ±100 for the full control effect). The following applies: ME-180 AP-1-bla reporter, EGF-induced, beta-lactamase ratio, 5 h; at 7.69 µM (top of the series) unless noted. The method in brief:
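ME-180 cells with beta-lactamase reporter under AP-1 response element, stimulated with EC50 EGF; compounds tested in titration series, 5 h at 37 °C. CCF4 substrate added 2.5 h at room temperature; 460/530 nm emission ratio gave %activity and AC50.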

Experiment [3] concerns the target Cytochrome P450 1A2 (Homo sapiens) (UniProt P05177). The experiment in a line: p450-cyp1a2 (AID 410; calls by dose curve; note: potency is the fitted concentration of half-maximal effect). The following applies: recombinant CYP1A2, luciferin-ME demethylation, luminescence; series mostly up to 57 µM. In a few lines: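 O-Demethylation of luciferin 6' methyl ether by human CYP1A2 is monitored as luciferase luminescence. Substrate sits at Km (100uM); enzyme is 20nM. Values are scaled to 57 uM furafylline as maximal inhibition.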

Experiment [4] has as its target Glucocorticoid receptor (Homo sapiens) (UniProt P04150). The experiment can be described thus: GR-GFP Redistribution (AID 450;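 active = compounds whose dose series gives a full or clear partial fitted curve of increased nuclear translocation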; note: potency is the fitted concentration of half-maximal effect). Conditions: U2OS GR-GFP nuclear translocation, laser cytometry, 2 h.
For experiment [5] the target is unchanged. The experiment in a line: GR-EFC Redistribution (AID 451; calls by dose curve; note: potency is the fitted concentration of half-maximal effect). Conditions: CHO-K1 GR-EFC translocation, beta-gal luminescence, 2 h. The method in brief:
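CHO-K1 cells expressing nuclear EA and GR-ED fragments of b-gal; compounds titrated up to 46 uM final, 2 h at 37 C. GR nuclear translocation read as complemented b-gal luminescence after 1 h RT detection.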

Experiment [6] has as its target Mitogen-activated protein kinase 10 (Mus musculus) (UniProt Q61831). The experiment can be described thus: JNK3 AlphaScreen Assay (AID 530; active = well fitted curve in either direction with a large enough effect, not every such curve was filed as active;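 note: kinase came from lysate of stimulated human HepG2 cells; signal reports phosphorylation of biotinylated GST-cJun 1-79 at Ser73 with 10 µM ATP; % is set by controls: 0 for no effect and ±100 for the full control effect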). Conditions: JNK3 lysate, c-Jun phosphorylation; series mostly up to 57.1 µM. In a few lines: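 Activity was read by AlphaScreen after JNK3-containing HepG2 lysate (cytokine pre-activated) phosphorylated biotinylated GST-cJun with 10 uM ATP at room temperature. Phospho-Ser73 cJun antibody with Protein-A acceptor beads provided detection.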

Experiment [7] has as its target Cytochrome P450 3A4 (Homo sapiens) (UniProt P08684). The experiment in a line: qHTS Assay for Inhibitors and Substrates of Cytochrome P450 3A4 (AID 884). Note: nearly all actives have a fitted effect of over 50% in size. Note: potency is the fitted concentration of half-maximal effect. The following applies: recombinant CYP3A4, Luciferin-PPXE luminescence; series mostly up to 57.1 µM. In a few lines: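 Luminescent readout of luciferin produced by CYP3A4 (20 nM) dealkylation of Luciferin-PPXE, 25 uM (its KM). NADPH-driven reaction ran 60 min at RT after 10 min compound preincubation; data scaled to 57 uM ketoconazole as 100% inhibition.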
(In general: qHTS replaces the single test concentration by a dilution series.)

Experiment [8] has the same target. The experiment in a line: qHTS Assay for Activators of Cytochrome P450 3A4 (AID 885). Note: nearly all actives have a fitted effect of over 65% in size. Note: potency is the fitted concentration of half-maximal effect. The following applies: recombinant CYP3A4, Luciferin-PPXE luminescence, 60 min; series mostly up to 57.1 µM. The method in brief: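 Human CYP3A4 dealkylates Luciferin-PPXE to luciferin, which luciferase detection converts to light. Substrate was at its KM (25uM), buffer 200mM KPO4, reaction 60 min at RT.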

The nature of experiment [9]: Confirmation and Secondary Assay for Modulators of Hemoglobin Beta Chain Splicing at IVS2 705 locus (AID 930).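 Note: HeLa cells stably expressing the EGFP-705 splicing reporter; GFP fluorescence per well restored by corrected splicing of the IVS2-705 intron in EGFP; % of control where 0% means no effect.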 The following applies: HeLa EGFP-705 splicing reporter, GFP fluorescence, 48 h; series mostly up to 38.3 µM. In a few lines:
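HeLa cells stably carrying EGFP interrupted by mutant beta-globin intron 2 (IVS2-705) treated 2 days at 37C with compound; 500 nM antisense PNA as control. Correct splicing read as total peak GFP intensity per well by laser-scanning cytometry.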

The target in experiment [10] is Ubiquitin carboxyl-terminal hydrolase 1 (Homo sapiens) (UniProt O94782). The experiment in a line: Inhibitors of USP1/UAF1: Pilot qHTS (AID 504865).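 Note: rhodamine fluorescence freed from ubiquitin-rhodamine substrate followed over time; top concentration of the series differs between compounds; % is set by controls: 0 for no effect and ±100 for the full control effect; nearly all actives have a fitted effect of over 35% in size.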 Conditions: purified USP1/UAF1, Ub-rhodamine cleavage fluorescence; series mostly up to 54.9 µM. In a few lines:
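USP1/UAF1 complex at 1 nM preincubated 15 min at room temperature with compound, then Ub-Rho substrate added at 150 nM final. Fluorescence (480/540 nm) read kinetically in 50 mM HEPES pH 7.8, 0.5 mM EDTA, 1 mM TCEP, 0.1 mg/ml BSA, 0.01% Tween-20.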

Experiment [11] can be described thus: Primary qHTS for small molecule stabilizers of the endoplasmic reticulum resident proteome: Secreted ER Calcium Modulated Protein (SERCaMP) assay (AID 1508630). Note: % is set by controls: 0 for no effect and ±100 for the full control effect. The following applies: SH-SY5Y GLuc-SERCaMP (Gaussia luciferase released on ER calcium loss) secretion, thapsigargin, luminescence; series mostly up to 38.4 µM. The method in brief: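 The SH-SY5Y reporter protocol was run at 3 concentrations up to 38.3 uM (primary) or 11 concentrations (follow-up): 16 h compound, 100 nM thapsigargin for 4 h, then extracellular luciferase luminescence.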

Experiment [12] is described as follows: Stat Signaling Pathway (AID 446; active = well fitted curve in either direction with a large enough effect, not every such curve was filed as active;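 note: ME-180 cervical cancer cells given 40 pM IL-6 alongside compound; SIE-controlled beta-lactamase reporter measured as 460/530 nm FRET emission ratio; % is set by controls: 0 for no effect and ±100 for the full control effect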). The following applies: ME-180 SIE beta-lactamase reporter, IL-6 stimulated, 5 h; at 7.69 µM (top of the series) unless noted. In a few lines: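 Normalization used AC90 stimulation (300 pM IL-6) and AC90 inhibition (125 nM pan-JAK inhibitor at 40 pM IL-6). The underlying signal is SIE-driven beta-lactamase in ME-180 cells after 5 h IL-6 exposure with compound.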

Experiment [13] concerns the target 3',5'-cyclic-AMP phosphodiesterase 4B (Homo sapiens) (UniProt Q07343). The experiment in a line: qHTS Assay for Inhibitors of PDE-IV (AID 607; active = well fitted activation curve with a large enough effect in the main read-out, with a control signal flat, not every such curve was filed as active; note: % of control where 0% means no effect). Conditions: HEK293 ACTOne CNG channel cells, membrane potential fluorescence; series mostly up to 22.9 µM. The method in brief: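 HEK293 ACTOne cells with CNG channel (1000/well), endogenous PDE4; membrane potential dye, compounds up to 22.9 uM final. Fluorescence Ex 535/Em 590; RO 20-1724 (100 uM final) as reference.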

Experiment [14] can be described thus: qHTS Assay for Identification of Small Molecule Agonists for Hypoxia Response Element Signaling Pathway (AID 914; active = well fitted activation curve with a large enough effect in the signal ratio, with a control signal flat, not every such curve was filed as active; the % refers to the signal ratio; note: potency is the fitted concentration of half-maximal effect; for activation: % of control where 0% means no effect). Conditions: ME-180 (cervical carcinoma) HRE-bla reporter, beta-lactamase ratio, CoCl2, 17 h; activation: stronger effect = higher value. In a few lines:
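HRE-bla ME-180 cells with beta-lactamase reporter under hypoxia response element, compounds with EC50 CoCl2 for 17 hours at 37 C. CCF4 substrate, 460nm/530nm emission ratio gave %Activity; AC50 from titration series.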

Experiment [15] addresses Cytochrome P450 2C9 (Homo sapiens) (UniProt P11712). The experiment in a line: qHTS Assay for Inhibitors and Substrates of Cytochrome P450 2C9 (AID 883). Note: nearly all actives have a fitted effect of over 60% in size. Note: potency is the fitted concentration of half-maximal effect. Conditions: recombinant CYP2C9, luciferin-H luminescence, 60 min; series mostly up to 57.1 µM. In a few lines: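 10nM CYP2C9 + 100uM Luciferin-H (=KM), 25mM KPO4; cpd 10 min 37C; NADPH regen, 60 min 37C; stop/detect with P450 Glo-Buffer 20 min; luminescence. Norm. to 57uM sulphaphenazole as full inhibition.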

Experiment [16] concerns the target Cytochrome P450 2D6 (Homo sapiens) (UniProt P10635). The experiment can be described thus: qHTS Assay for Inhibitors and Substrates of Cytochrome P450 2D6 (AID 891).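 Note: luciferin methyl ether substrate demethylated by CYP2D6 with NADPH regeneration; % is set by controls: 0 for no effect and ±100 for the full control effect; nearly all actives have a fitted effect of over 60% in size.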 The following applies: recombinant CYP2D6, luciferin-ME EGE luminescence; series mostly up to 57.1 µM. In a few lines:
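Luminescent read-out of luciferin formed by 5 nM human CYP2D6 demethylating 30 uM Luciferin-ME EGE (Km level) over 60 min at room temperature after NADPH regeneration addition. Data normalized to full inhibition by 1.43 uM quinidine.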

Experiment [17] has as its target Cytochrome P450 2C19 (Homo sapiens) (UniProt P33261). The experiment can be described thus: qHTS Assay for Inhibitors and Substrates of Cytochrome P450 2C19 (AID 899). Note: nearly all actives have a fitted effect of over 60% in size. Note: potency is the fitted concentration of half-maximal effect. The following applies: recombinant CYP2C19, luciferin-H EGE luminescence; series mostly up to 57.1 µM. In a few lines: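 Luminescent read-out of luciferin formed from Luciferin-H EGE (10uM, equal to KM). Enzyme 5nM in 50mM KPO4; compound added, 10 min at 37C, then NADPH regenerating system for 60 min at 37C. Full inhibition defined by 57uM ketoconazole.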

Molecules are shown by their SMILES. A number with no mark means an inactive call. Results filed as inconclusive are left out. Calls of active or inactive are those of the source. Unless noted, calls come from the whole dose curve; as a rule, active = well fitted curve in the direction sought with a large enough effect; inconclusive = small, poorly fitted or top-dose-only effect, or another doubt; inactive = no such curve, though single readings can be large; an effect the other way counts as inactive or inconclusive.

Cytochrome P450 1A2 (Homo sapiens), sequence (P05177 whole entry, looked up): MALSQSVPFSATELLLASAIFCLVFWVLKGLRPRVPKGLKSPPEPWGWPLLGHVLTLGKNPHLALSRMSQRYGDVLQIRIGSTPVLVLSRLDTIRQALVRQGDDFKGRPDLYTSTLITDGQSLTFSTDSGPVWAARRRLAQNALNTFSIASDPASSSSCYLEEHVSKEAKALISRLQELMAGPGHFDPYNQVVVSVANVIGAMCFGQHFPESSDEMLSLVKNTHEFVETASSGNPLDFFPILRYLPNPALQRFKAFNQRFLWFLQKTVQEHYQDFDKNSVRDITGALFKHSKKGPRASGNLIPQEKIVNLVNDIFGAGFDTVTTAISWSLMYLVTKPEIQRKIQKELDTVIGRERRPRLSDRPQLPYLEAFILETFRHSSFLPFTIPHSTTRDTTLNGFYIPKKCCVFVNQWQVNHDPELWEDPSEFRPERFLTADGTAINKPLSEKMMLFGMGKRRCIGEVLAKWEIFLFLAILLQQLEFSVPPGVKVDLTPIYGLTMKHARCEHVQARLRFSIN
Glucocorticoid receptor (Homo sapiens), sequence (P04150 whole entry, looked up): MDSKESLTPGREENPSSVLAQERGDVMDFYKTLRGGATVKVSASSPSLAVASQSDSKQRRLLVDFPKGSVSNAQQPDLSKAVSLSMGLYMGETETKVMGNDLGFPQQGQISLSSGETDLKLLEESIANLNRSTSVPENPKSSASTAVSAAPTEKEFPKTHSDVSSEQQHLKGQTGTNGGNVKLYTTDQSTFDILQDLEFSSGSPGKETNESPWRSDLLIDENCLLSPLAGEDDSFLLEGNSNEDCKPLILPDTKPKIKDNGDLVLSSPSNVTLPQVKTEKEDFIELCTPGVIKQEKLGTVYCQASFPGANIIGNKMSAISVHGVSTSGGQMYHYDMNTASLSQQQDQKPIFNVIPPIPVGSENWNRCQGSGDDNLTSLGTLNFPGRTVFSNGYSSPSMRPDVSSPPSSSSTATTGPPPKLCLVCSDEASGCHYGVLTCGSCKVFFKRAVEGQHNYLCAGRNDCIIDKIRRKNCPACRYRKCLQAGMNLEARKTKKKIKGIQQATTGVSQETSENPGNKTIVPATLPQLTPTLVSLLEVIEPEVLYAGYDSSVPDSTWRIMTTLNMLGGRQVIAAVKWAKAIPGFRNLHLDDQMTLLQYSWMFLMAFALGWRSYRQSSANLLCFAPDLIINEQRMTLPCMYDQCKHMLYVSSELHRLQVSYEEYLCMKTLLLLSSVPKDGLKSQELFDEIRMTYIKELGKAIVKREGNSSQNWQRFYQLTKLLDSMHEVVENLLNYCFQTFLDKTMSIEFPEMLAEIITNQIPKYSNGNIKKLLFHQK
Cytochrome P450 3A4 (Homo sapiens), sequence (P08684 whole entry, looked up): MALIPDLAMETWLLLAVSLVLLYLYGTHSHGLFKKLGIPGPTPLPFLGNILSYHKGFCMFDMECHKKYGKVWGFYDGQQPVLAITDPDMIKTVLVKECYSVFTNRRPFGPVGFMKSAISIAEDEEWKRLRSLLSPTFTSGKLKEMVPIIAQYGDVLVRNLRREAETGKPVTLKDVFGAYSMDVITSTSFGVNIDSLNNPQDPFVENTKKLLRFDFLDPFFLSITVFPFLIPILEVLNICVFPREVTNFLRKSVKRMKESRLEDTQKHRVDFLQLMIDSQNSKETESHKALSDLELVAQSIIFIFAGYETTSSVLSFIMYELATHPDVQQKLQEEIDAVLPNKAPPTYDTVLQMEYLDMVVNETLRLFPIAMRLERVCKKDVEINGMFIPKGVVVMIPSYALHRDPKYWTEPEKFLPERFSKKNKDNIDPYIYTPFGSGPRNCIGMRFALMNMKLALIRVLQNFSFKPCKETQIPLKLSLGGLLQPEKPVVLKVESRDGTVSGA
3',5'-cyclic-AMP phosphodiesterase 4B (Homo sapiens), sequence (Q07343 whole entry, looked up): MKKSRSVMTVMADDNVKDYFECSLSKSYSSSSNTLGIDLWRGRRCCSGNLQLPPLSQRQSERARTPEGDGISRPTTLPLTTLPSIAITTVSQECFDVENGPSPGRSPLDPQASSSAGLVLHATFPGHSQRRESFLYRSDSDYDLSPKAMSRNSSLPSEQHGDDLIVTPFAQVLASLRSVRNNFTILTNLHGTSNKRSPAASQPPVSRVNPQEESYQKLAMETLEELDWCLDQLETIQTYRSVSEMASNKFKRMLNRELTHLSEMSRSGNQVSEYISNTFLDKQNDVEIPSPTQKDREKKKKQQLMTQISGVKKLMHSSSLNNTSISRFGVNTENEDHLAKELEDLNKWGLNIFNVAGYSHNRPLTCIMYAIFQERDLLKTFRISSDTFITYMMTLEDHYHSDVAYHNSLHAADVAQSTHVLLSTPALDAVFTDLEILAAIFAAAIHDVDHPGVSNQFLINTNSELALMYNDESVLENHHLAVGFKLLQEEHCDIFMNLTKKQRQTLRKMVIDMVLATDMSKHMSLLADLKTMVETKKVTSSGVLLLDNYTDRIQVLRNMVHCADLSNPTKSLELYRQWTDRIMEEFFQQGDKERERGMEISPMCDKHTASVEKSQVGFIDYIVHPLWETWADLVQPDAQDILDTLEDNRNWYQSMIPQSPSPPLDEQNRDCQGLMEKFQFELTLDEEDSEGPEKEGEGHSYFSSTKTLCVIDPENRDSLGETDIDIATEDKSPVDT
Lysosomal acid glucosylceramidase (Homo sapiens), sequence (P04062 whole entry, looked up): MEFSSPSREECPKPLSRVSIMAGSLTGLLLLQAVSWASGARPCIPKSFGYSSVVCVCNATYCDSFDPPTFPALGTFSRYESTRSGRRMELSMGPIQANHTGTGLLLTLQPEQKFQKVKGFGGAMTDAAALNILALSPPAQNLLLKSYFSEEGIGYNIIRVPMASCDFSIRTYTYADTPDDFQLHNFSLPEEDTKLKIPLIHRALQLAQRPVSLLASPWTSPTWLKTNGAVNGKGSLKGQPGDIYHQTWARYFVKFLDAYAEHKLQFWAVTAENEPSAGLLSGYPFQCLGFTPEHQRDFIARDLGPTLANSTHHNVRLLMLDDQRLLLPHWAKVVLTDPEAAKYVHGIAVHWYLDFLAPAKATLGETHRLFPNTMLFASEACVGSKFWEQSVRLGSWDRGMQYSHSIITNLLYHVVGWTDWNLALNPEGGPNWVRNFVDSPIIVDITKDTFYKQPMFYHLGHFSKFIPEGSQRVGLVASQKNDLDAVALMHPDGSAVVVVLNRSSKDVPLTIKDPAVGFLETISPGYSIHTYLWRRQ
Cytochrome P450 2C9 (Homo sapiens), sequence (P11712 whole entry, looked up): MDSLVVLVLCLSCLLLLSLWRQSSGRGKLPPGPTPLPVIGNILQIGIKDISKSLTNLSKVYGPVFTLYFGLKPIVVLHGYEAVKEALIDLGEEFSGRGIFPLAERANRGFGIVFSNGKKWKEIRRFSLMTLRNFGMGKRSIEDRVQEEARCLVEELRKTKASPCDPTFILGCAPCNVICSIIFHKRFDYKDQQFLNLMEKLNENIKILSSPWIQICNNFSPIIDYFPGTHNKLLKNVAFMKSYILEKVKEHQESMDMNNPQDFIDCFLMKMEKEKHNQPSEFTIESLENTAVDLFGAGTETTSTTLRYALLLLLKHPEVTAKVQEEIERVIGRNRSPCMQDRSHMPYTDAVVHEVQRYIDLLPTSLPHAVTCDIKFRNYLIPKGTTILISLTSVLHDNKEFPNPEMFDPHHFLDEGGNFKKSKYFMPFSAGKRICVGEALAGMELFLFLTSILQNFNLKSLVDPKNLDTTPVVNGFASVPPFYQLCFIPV
Cytochrome P450 2C19 (Homo sapiens), sequence (P33261 whole entry, looked up): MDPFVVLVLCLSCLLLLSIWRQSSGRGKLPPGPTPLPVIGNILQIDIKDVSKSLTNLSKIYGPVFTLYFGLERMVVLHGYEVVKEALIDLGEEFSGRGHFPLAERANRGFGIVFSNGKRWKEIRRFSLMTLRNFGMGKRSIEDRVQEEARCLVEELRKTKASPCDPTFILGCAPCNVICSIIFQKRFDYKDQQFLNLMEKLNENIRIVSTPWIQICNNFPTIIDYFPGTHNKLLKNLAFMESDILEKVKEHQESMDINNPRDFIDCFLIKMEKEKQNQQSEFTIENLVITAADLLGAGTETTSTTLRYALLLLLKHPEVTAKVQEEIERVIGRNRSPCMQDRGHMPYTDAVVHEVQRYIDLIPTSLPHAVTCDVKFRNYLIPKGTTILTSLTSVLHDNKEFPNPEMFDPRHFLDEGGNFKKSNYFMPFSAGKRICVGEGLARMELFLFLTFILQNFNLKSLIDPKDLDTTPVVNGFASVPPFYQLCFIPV
Ubiquitin carboxyl-terminal hydrolase 1 (Homo sapiens), sequence (O94782 whole entry, looked up): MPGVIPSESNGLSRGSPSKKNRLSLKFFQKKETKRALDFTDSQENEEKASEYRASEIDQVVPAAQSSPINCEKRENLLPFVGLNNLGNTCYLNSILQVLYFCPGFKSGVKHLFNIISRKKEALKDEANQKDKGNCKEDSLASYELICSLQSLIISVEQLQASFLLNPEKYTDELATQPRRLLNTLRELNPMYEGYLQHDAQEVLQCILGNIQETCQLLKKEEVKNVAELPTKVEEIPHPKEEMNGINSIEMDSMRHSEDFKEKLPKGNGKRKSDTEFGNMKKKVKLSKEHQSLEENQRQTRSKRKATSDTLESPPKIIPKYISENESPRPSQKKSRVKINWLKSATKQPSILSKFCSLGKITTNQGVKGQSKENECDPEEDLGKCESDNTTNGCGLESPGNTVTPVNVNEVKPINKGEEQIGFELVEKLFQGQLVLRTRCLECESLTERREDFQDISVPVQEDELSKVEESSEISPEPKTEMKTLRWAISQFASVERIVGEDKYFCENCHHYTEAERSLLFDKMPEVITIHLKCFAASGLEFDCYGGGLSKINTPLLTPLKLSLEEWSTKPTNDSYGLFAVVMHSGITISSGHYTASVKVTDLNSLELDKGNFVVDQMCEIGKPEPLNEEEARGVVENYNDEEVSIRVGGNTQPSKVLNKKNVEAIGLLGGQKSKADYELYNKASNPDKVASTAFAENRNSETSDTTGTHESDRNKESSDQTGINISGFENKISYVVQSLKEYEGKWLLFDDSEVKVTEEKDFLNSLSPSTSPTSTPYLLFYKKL

As to `Cc1cnc(CNc2nc(-c3ccc4c(c3)OCO4)nc3ccccc23)cn1`, the Potency was above 11.4 µM in [1]; 2 µM (active) in experiment [3]; above 46 µM in experiment [4]; above 46 µM in experiment [5]; 794 nM (active) in experiment [7]. The activity change, negative = inhibition in experiment [2] is -3.88%. For the same compound, the Potency entry in [6], in experiment [8] and in experiment [10] was “inactive” in each case. Further, the call in [9] and in experiment [11] was inactive.
For `COC(=O)N1CCC2(CC1)CCN(c1ccccn1)CC2`, the Potency was above 11.4 µM in experiment [1], above 46 µM in [5] and 20 µM (active) in experiment [8]. In experiment [2], the activity change, negative = inhibition was -8.66%. The Potency entry in [3], in experiment [6], in experiment [13] and in experiment [7] was “inactive” each time. Besides, in experiment [12], the activity, negative = inhibition was -8.24%. Further, the outcome in [11] was inactive.
Regarding `COc1ccccc1CN1CCCC2(CCN(C(=O)c3csnn3)CC2)C1`, the Potency in [1] was above 11.4 µM; in [5], above 46 µM. Further, the activity change, negative = inhibition in experiment [2] is 3.73%. Further, the Potency result in experiment [3], in [6], in experiment [13] and in experiment [8] was “inactive” in each case. Moreover, the activity, negative = inhibition in experiment [12] was 0.773%. In addition, the activation in experiment [14] is 12.1%. Also, the outcome in [11] was inactive.
`O=C(c1ccco1)N1CCC2(CCCN(c3ccncc3)C2)CC1`: the Potency in experiment [1] is above 11.4 µM; in experiment [5], above 46 µM. The activity change, negative = inhibition in experiment [2] is -2.46%. The Potency result in experiment [3], in experiment [6], in experiment [13], in [15] and in experiment [16] was “inactive” in each case. In addition, the activity, negative = inhibition in [12] was 3.15%. Also, the outcome in experiment [11] was inactive.
As for `COc1ccc(-c2nc3cnc(N4CCN(C)CC4)nc3n(CCC#N)c2=O)cc1`, the Potency was above 11.4 µM in experiment [1], above 46 µM in [5] and 3.16 µM (active) in [14]. Also, the activity change, negative = inhibition in [2] is 23.4%. Moreover, the Potency result in experiment [3], in experiment [6], in experiment [13] and in experiment [8] was “inactive” throughout. The result in [11] was inactive.
For `COc1ccccc1CCn1c(=O)c(-c2ccc(Cl)cc2)nc2cncnc21`, the Potency is above 11.4 µM in experiment [1]; 0.631 µM (active) in [3]; above 9.22 µM in experiment [4]; above 46 µM in experiment [5]; 3.98 µM (active) in experiment [15]; 398 nM (active) in experiment [17]. The activity change, negative = inhibition in experiment [2] is 10.2%. For the same compound, the activity, negative = inhibition in experiment [12] is 6.76%. Also, the Potency result in [6], in experiment [13] and in experiment [8] was “inactive” each time. Further, in experiment [11], the result was inactive.
In the case of `O=S(=O)(c1ccccc1)N1CCC2(CCCN(Cc3nccs3)C2)CC1`, the Potency was above 11.4 µM in experiment [1], above 46 µM in [5] and 3160 nM (active) in [7]. The activity change, negative = inhibition in experiment [2] was -17.2%. Besides, the Potency entry in experiment [3], in experiment [6], in experiment [13], in [8] and in experiment [17] was “inactive” each time. The activity, negative = inhibition in experiment [12] is -1.51%. Moreover, in experiment [11], the outcome was inactive.
